Our source for the growth values is PubChem BioAssay (NCI).

Several values for one entry are separate records, joined by “and”; a condition that tells them apart may be missing. Identical values can stand only once. The panel holds about 83,000 compounds, 20% with a hit somewhere; the sample as a whole holds those more often.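 A percent growth of 40 corresponds to 60% growth inhibition; 0 means no net growth; -100 means all cells died. Active threshold: below 10.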 A number with no mark means an inactive call. Activity calls are given as the source filed them.

The assay relates to MDA-MB-468 breast. Kind of assay: NCI-60 one-dose screen, 48 h (100 = growth as untreated, 0 = no growth, -100 = all killed). Particulars: 10 µM unless noted.
`O=C(/C=C/c1cccc([N+](=O)[O-])c1)c1ccc(O)c(CN2CCN(c3cc4c(cc3F)c(=O)c(C(=O)O)cn4C3CC3)CC2)c1`: the growth is -24.5% (active).
Turning to `COc1cc(C(=O)N/N=C/c2ccc(N(C)C)cc2)cc(OC)c1OC`, the growth was -12.5% (active).
`Cc1cc(C)c(NC(=O)c2sc3nc4c(cc3c2N)CN(Cc2ccccc2)CC4)c(C)c1`: the growth is 14%.
On to `COc1ccc(C2C(C#N)=C(/N=C/c3ccc(Cl)cc3)Oc3c2sc2c(C)cccc32)cc1` (configuration not stated), for which the growth was 21.4%.
As to `N=C(N)N=Nc1ccc(O)cc1`, the growth was 88% [100 µM].
The same measure for `O=C(/C=C/c1ccccc1)N(C1CCCCC1)C1CCCCC1`: 72.4%; for `O=[N+]([O-])c1ccc(N/N=C\c2ccccc2[N+](=O)[O-])nc1`: 114%; for `Nc1ccn(C2O[C@H](CO)[C@@H](O)[C@H]2O)c(=O)n1` (some centres not stated): 96.8%.
The same measure for `CCOc1ccc(-n2nc(C(=O)NCc3ccccc3OC)nc2-c2cc(OC)c(OC)c(OC)c2)cc1`: 72.4%; for `Cc1ccc(/C=C2\COc3ccc(O)cc3C2=O)cc1`: 91.4%; for `COCCc1n(Cc2ccc3ccccc3c2)c2ccccc2[n+]1Cc1ccc2ccccc2c1`: -23.4% (active).
For the compound `O=C(CN1C(=O)NC2NC(=O)NC21)N/N=C/c1ccc(Cl)cc1Cl` (configuration not stated), the growth was 99.9%.
With `C[C@H]1[C@H](OC(=O)CCC(=O)O)O[C@@H]2O[C@]3(C)CC[C@H]4[C@H](C)CC[C@@H]1[C@@]24OO3` the figure was 29.1%.
The same measure for `COc1ccc(/C(N)=N/C(N)=N/c2nc3ccccc3s2)cc1`: 24.3%; for `O=C(Nc1cccc(-n2cc(-c3ccncc3)c(-c3ccc(O)c(Cl)c3)n2)c1)c1ccc(Cl)c(Cl)c1`: 68.9%; for `Cc1ccc(Cn2c(-c3nonc3N)nc3ccccc32)cc1`: 58.8%.
The same measure for `N#Cc1nc(-c2ccc(Cl)cc2)cc(-c2ccc(Nc3nc(N4CCCCC4)nc(N4CCCCC4)n3)cc2)c1N`: 106%; for `NCCCCCCNc1cc(-c2cccc(OC(F)(F)F)c2)nc2ccc(N3CCCC3)cc12`: -87.9% (active).
Turning to `O=C(Nc1ccc(CO)cc1)c1ccccc1Nc1ccnc(C(F)(F)F)c1`, the growth is 123%.
The same measure for `COc1cc(-c2cc(-c3nc4ccc(F)cc4[nH]3)[nH]n2)cc(OC)c1OC`: 16.6%; for `C=CC(=O)NCc1ccc(Nc2nccc(-c3ccc(N4CCCC4)c(C#N)c3)n2)cc1`: 15.7%; for `Nc1cc(C(F)(F)F)c(-c2cc(N3CCOCC3)nc(N3CCOCC3)n2)cn1`: -51.6% (active).
The same measure for `Cc1[nH]c(C(=O)Nc2ccc(C(=O)N3CCN(c4cc5c(cc4F)c(=O)c(C(=O)O)cn5C4CC4)CC3)cc2OC(C)C)c(Cl)c1Cl`: 85.9%; for `CC(=O)N(N=Nc1ccccc1)c1cccc2ccccc12`: 84.7%.
For the compound `COC(=O)N[C@H]1CCc2cc(OC)c(OC)c(OC)c2-c2ccc(SC)c(=O)cc21`, the growth is -32% (active).
With `O=C(Nc1ccc(Cl)cc1)Nc1ccc(Nc2nncc3ccccc23)cc1` the figure was 0.165% (active); with `N/C(=N\S(=O)(=O)c1ccccc1)Nc1nc2ccccc2s1`, 91%.
`c1ccc(-c2c(-c3ccccc3)[n+](Cc3ccc4ccccc4c3)cn2Cc2ccc3ccccc3c2)cc1`: the growth was -85% (active).
With `O=C(NCc1ccccc1)C(Cl)Cl` the figure was 85.2%; with `Cc1cc(=O)[nH]c(O)c1C#N`, 97.5% and 95.9% and 111%.
With `C#CCOc1ccccc1/C=N/Nc1nc(-c2ccc(Cl)cc2)cs1` the figure was 95.6%; with `COc1cc2c(c(OC)c1OC)CCC(c1cccc(C(=O)Nc3cccc(Br)c3)c1)O2` (configuration not stated), 58.6%.
As to `O=[N+]([O-])c1ccc(N=Nc2ccc(O)cc2O)cc1`, the growth was -4.48% (active).
With `CS(=O)(=O)c1ncc(-c2ccccc2)cn1`, the growth was 95.6%.
On to `C=C(C)[C@@H]1CC[C@]2(C(=O)N3CCN(C)CC3)CC[C@]3(C)[C@H](CC[C@@H]4[C@@](C)(CCC(=O)O)[C@H](C(=C)C)CC[C@]43C)[C@@H]12`, for which the growth is 90.1%.
With `Clc1ccc2[nH]cc(-c3cncn3CCc3ccccc3)c2c1` the figure was 7.96% (active); with `C[C@H]1[C@H]2[C@H]3CC[C@@H]4[C@@]5(C)C/C(=C/c6ccco6)C(=O)C(C)(C)[C@@H]5CC[C@@]4(C)[C@]3(C)CC[C@]23CO[C@]1(C)[C@@H](C(=O)/C=C\c1ccco1)C3`, 76.3%.
